Consider seven sequences from article PMC7862700, “An all-to-all approach to the identification of sequence-specific readers for epigenetic DNA modifications on cytosine”.

Common to all, as to assay: DAPPL (digital affinity profiling via proximity ligation, sequencing); 10 mM Tris-HCl pH 7.5, 50 mM NaCl, 1 mM DTT, 4% glycerol, room temperature, 30 min; GST-TFs on glutathione beads, 16-mer random dsDNA library, 0.1% formaldehyde crosslink after washing; high values mean tight binding
Common to all, as to details: protein: recombinant; tags: N-terminal GST; dsDNA, one strand shown

The target in one test is T1, FLI1 (Homo sapiens, UniProt Q01543 1-452).
T1 sequence: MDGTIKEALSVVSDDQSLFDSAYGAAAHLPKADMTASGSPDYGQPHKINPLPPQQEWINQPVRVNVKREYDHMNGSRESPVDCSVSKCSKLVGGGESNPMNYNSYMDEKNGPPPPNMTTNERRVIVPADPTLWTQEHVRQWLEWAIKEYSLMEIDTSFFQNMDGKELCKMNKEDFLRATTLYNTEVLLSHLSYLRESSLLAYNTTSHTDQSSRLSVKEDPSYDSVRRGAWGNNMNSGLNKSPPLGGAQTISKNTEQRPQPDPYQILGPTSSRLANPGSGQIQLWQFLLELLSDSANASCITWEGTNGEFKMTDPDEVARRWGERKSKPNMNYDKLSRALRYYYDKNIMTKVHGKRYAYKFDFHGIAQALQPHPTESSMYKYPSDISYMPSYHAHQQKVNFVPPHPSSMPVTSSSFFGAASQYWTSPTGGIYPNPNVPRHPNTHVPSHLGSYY
The gist of the method:
(§1)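 After expression in yeast as GST fusions, human transcription factors were bound to glutathione beads, DNA-barcoded and mixed with a tag-only sample. The pools were incubated with 200 nmole of a 16-mer random double-stranded DNA library in Tris/NaCl/DTT/glycerol buffer (30 min, room temperature), washed and crosslinked with 0.1% formaldehyde. Proximity ligation with BsaI/T4 ligase ran for 1 h at 37 °C, before PCR amplification and sequencing on an Illumina NextSeq500. Binding signal is a hexamer's read frequency for a factor divided by its frequency for the tag-only sample.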

For the next test, the target named is T2, ELK1 (Homo sapiens, UniProt P19419 1-428).
T2 sequence: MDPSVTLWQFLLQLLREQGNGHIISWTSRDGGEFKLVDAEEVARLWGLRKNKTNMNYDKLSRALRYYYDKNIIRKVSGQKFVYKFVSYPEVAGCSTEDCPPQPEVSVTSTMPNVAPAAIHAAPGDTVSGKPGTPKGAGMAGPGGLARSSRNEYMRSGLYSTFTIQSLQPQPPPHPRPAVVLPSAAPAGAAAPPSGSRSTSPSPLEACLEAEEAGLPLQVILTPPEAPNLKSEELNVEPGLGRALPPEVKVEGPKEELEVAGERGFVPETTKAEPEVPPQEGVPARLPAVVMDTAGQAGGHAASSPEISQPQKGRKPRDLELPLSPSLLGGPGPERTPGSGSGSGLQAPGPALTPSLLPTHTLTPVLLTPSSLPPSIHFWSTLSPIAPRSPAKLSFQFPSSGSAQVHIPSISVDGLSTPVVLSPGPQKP
In a few lines: as §1

A further test concerns the target T3, GABPA (Homo sapiens, UniProt Q06546 1-454).
T3 sequence: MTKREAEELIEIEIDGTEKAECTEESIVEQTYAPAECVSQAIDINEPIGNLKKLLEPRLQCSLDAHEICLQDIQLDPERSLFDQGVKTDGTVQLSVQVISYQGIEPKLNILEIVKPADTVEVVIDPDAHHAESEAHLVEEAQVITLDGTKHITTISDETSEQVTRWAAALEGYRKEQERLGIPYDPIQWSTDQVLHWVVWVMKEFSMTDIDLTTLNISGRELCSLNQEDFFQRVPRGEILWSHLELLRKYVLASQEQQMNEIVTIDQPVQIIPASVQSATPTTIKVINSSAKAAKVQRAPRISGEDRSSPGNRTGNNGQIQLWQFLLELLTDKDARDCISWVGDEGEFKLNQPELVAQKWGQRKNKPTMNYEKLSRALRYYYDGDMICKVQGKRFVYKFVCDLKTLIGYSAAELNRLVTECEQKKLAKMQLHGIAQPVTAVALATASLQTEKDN
The gist of the method:
as §1

Another test concerns the target T4, ERG (Homo sapiens, UniProt P11308 1-479).
T4 sequence: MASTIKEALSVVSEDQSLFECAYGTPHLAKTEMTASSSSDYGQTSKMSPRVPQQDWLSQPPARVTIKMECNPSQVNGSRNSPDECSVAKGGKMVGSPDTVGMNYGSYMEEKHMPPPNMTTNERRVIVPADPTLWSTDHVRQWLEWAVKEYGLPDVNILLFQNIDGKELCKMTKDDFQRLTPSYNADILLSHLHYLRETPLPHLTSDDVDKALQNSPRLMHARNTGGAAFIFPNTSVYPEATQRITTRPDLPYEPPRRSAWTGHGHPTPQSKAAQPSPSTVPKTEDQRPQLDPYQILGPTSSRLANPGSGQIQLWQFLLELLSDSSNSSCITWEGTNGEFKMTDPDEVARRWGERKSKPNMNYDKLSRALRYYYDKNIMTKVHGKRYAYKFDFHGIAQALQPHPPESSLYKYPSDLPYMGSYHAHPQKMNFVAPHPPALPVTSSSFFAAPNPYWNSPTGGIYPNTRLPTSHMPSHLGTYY
In a few lines: as §1

The target in another test is ELF1 (Homo sapiens, UniProt P32519 1-619). The gist of the method: as §1
ELF1, sequence (P32519 whole entry): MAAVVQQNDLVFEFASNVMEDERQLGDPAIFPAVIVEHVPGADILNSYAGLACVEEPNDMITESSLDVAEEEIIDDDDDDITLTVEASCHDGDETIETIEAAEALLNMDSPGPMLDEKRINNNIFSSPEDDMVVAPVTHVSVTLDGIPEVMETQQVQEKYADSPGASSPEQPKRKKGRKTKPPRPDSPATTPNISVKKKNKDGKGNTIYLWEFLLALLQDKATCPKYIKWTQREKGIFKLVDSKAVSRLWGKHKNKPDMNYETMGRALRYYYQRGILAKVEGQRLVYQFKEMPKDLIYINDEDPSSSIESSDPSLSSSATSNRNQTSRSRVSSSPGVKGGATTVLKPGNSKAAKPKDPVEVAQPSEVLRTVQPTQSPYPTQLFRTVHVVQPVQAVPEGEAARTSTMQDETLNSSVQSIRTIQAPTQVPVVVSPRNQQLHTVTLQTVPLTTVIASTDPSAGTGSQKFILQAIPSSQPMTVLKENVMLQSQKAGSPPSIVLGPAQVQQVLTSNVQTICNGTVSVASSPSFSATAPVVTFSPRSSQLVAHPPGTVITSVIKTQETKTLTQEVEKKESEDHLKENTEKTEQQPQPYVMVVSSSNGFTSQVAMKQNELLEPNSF
Another test addresses T5, EHF (Homo sapiens, UniProt Q9NZC4 1-300).
T5 sequence: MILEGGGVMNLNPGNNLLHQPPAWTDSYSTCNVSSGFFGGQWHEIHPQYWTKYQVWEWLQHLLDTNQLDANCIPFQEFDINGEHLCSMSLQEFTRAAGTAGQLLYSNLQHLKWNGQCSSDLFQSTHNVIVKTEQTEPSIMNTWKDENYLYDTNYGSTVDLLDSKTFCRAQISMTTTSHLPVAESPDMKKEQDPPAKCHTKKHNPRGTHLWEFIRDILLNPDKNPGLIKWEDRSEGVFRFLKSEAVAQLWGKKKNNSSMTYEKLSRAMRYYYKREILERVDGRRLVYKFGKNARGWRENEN
The gist of the method: as §1

The target in a further test is SPI1 (Homo sapiens, UniProt P17947 1-270). In a few lines: as §1
The target in a further test is SPIB (Homo sapiens, UniProt Q01892 1-262). The gist of the method: as §1
SPIB, sequence (Q01892 whole entry): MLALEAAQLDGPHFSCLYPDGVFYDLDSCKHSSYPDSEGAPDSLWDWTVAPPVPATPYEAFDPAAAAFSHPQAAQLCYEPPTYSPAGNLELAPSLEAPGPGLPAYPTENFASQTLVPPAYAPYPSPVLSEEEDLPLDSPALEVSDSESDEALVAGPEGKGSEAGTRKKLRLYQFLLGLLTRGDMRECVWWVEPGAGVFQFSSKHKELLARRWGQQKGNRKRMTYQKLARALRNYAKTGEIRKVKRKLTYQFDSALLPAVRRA
A further test addresses T6, ELK3 (Homo sapiens, UniProt P41970 1-407).
T6 sequence: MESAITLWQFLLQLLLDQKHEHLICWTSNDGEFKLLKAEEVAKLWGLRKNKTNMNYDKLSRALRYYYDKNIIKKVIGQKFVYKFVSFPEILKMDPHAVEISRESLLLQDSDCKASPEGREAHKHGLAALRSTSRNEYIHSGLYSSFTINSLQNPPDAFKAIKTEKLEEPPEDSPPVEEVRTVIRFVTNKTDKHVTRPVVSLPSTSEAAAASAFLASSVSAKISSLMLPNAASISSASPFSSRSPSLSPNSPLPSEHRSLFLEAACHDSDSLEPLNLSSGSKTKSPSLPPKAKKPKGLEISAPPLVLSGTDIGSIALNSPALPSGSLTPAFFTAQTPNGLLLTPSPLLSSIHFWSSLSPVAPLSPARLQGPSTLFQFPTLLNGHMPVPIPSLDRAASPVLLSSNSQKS
In a few lines:
as §1

Regarding TTCTAT, the binding signal with FLI1 was 1.4 fold enrichment (6-mer frequency, TF over GST control); in the test with ELK1, 1.49 fold enrichment (6-mer frequency, TF over GST control); in the test with GABPA it was 1.31 fold enrichment (6-mer frequency, TF over GST control); in the test with ERG, 1.26 fold enrichment (6-mer frequency, TF over GST control); in the test with ELF1 it was 1.46 fold enrichment (6-mer frequency, TF over GST control); with EHF, 1.42 fold enrichment (6-mer frequency, TF over GST control). In addition, the binding signal with SPI1 was 1.36 fold enrichment (6-mer frequency, TF over GST control); with SPIB, 1.41 fold enrichment (6-mer frequency, TF over GST control); in the test with ELK3, 1.35 fold enrichment (6-mer frequency, TF over GST control).

ATGCAA: the binding signal is 1.32 fold enrichment (6-mer frequency, TF over GST control) with FLI1; 1.26 fold enrichment (6-mer frequency, TF over GST control) with ELK1; 1.27 fold enrichment (6-mer frequency, TF over GST control) in the test with GABPA; 1.29 fold enrichment (6-mer frequency, TF over GST control) with ERG; 1.25 fold enrichment (6-mer frequency, TF over GST control) with ELF1; 1.25 fold enrichment (6-mer frequency, TF over GST control) with EHF. The binding signal was 1.2 fold enrichment (6-mer frequency, TF over GST control) with SPI1; 1.26 fold enrichment (6-mer frequency, TF over GST control) with SPIB; 1.18 fold enrichment (6-mer frequency, TF over GST control) with ELK3.

Turning to TCAATA, the binding signal was 1.21 fold enrichment (6-mer frequency, TF over GST control) in the test with FLI1; 1.17 fold enrichment (6-mer frequency, TF over GST control) in the test with ELK1; 1.24 fold enrichment (6-mer frequency, TF over GST control) with GABPA; 1.14 fold enrichment (6-mer frequency, TF over GST control) with ERG; 1.17 fold enrichment (6-mer frequency, TF over GST control) with ELF1; 1.14 fold enrichment (6-mer frequency, TF over GST control) in the test with EHF. For the same sequence, the binding signal is 1.23 fold enrichment (6-mer frequency, TF over GST control) with SPI1; 1.06 fold enrichment (6-mer frequency, TF over GST control) in the test with SPIB; 1.2 fold enrichment (6-mer frequency, TF over GST control) with ELK3.

For AACCCT, the binding signal in the test with FLI1 was 1.31 fold enrichment (6-mer frequency, TF over GST control); with ELK1, 1.4 fold enrichment (6-mer frequency, TF over GST control); with GABPA, 1.29 fold enrichment (6-mer frequency, TF over GST control); with ERG it was 1.23 fold enrichment (6-mer frequency, TF over GST control); with ELF1, 1.35 fold enrichment (6-mer frequency, TF over GST control); with EHF it was 1.18 fold enrichment (6-mer frequency, TF over GST control). Moreover, the binding signal is 1.32 fold enrichment (6-mer frequency, TF over GST control) in the test with SPI1; 1.29 fold enrichment (6-mer frequency, TF over GST control) with SPIB; 1.5 fold enrichment (6-mer frequency, TF over GST control) with ELK3.

As to CTGCCT, the binding signal with FLI1 was 1.2 fold enrichment (6-mer frequency, TF over GST control); with ELK1 it was 1.28 fold enrichment (6-mer frequency, TF over GST control); in the test with GABPA, 1.33 fold enrichment (6-mer frequency, TF over GST control); in the test with ERG it was 1.18 fold enrichment (6-mer frequency, TF over GST control); with ELF1, 1.34 fold enrichment (6-mer frequency, TF over GST control); with EHF it was 1.33 fold enrichment (6-mer frequency, TF over GST control). Also, the binding signal with SPI1 was 1.27 fold enrichment (6-mer frequency, TF over GST control); with SPIB it was 1.21 fold enrichment (6-mer frequency, TF over GST control); with ELK3, 1.04 fold enrichment (6-mer frequency, TF over GST control).

For CTTAAC, the binding signal is 1.21 fold enrichment (6-mer frequency, TF over GST control) with FLI1; 1.17 fold enrichment (6-mer frequency, TF over GST control) with ELK1; 1.28 fold enrichment (6-mer frequency, TF over GST control) with GABPA; 1.26 fold enrichment (6-mer frequency, TF over GST control) in the test with ERG; 1.35 fold enrichment (6-mer frequency, TF over GST control) with ELF1; 1.26 fold enrichment (6-mer frequency, TF over GST control) in the test with EHF. Moreover, the binding signal in the test with SPI1 is 1.32 fold enrichment (6-mer frequency, TF over GST control); with SPIB, 1.4 fold enrichment (6-mer frequency, TF over GST control); in the test with ELK3, 1.31 fold enrichment (6-mer frequency, TF over GST control).

In the case of TACACT, the binding signal with FLI1 was 1.41 fold enrichment (6-mer frequency, TF over GST control); with ELK1, 1.57 fold enrichment (6-mer frequency, TF over GST control); with GABPA it was 1.51 fold enrichment (6-mer frequency, TF over GST control); in the test with ERG, 1.58 fold enrichment (6-mer frequency, TF over GST control); in the test with ELF1, 1.5 fold enrichment (6-mer frequency, TF over GST control); in the test with EHF, 1.62 fold enrichment (6-mer frequency, TF over GST control). Besides, the binding signal with SPI1 is 1.54 fold enrichment (6-mer frequency, TF over GST control); with SPIB, 1.5 fold enrichment (6-mer frequency, TF over GST control); in the test with ELK3, 1.51 fold enrichment (6-mer frequency, TF over GST control).
